Assay results taken from PubChem BioAssay (NCATS).
Records with an inconclusive call do not appear. Activity calls are given as the source filed them. Calls come from the whole dose curve; as a rule, active = well fitted inhibition curve with a large enough effect; inconclusive = small, poorly fitted or top-dose-only effect; inactive = flat fitted curve, though single readings scatter.

test system: HEK293; assay: Cytotoxic Profiling of Annotated Libraries Using Quantitative High-Throughput Screening (AID 1296008); conditions: Five cell lines viability, CellTiter-Glo ATP luminescence, 48-72 h; max response: hits give low values; note: nearly all actives have a fitted effect of over 60% in size
From the text: Cell-based phenotypic screening is a commonly used approach to discover biological pathways, novel drug targets, chemical probes and high-quality hit-to-lead molecules. Many hits identified from high-throughput screening campaign are ruled out through a series of follow-up potency, selectivity/specificity, and cytotoxicity assays. Prioritization of molecules with little or no cytotoxicity for a more in-depth downstream evaluation influence the future direction of projects, so cytotoxicity profiling of the screening libraries at early stage is essential for increasing the likelihood of candidate success. […] For the annotated library, we also examined the primary targets and mechanistic pathways regularly associated with cell death. To our knowledge, this is the first study to use high-throughput screening to profile large libraries for cytotoxicity assessment in both normal and cancer cell lines. In summary, the results generated here constitutes a valuable resource for the scientific community and provides insight on identifying cytotoxic compounds with particular mechanisms of action, and prioritizing compounds with suitable cytotoxicity profile for further evaluation.
A pintool (Kalypsys) was used to transfer 23 nL of compound solution to the 1536-well assay plates. After 48 or 72 hr incubation at 37 degree Celsius, 5% CO2 and 95% humidity, 2.5 uL of CellTiter-Glo (Promega) was dispensed into each well using a dispenser (Aspect Automation, St. Paul, MN) with solenoid valves (Lee Valves, Westbrook CT). Plates were left at room temperature for 10 min before imaging the ATP-coupled luminescence using a ViewLux microplate imager (PerkinElmer, Waltham, MA).
% is set by controls: 0 for no effect and ±100 for the full control effect; potency is the fitted concentration of half-maximal effect.

SMILES	max response	Potency	outcome
Nc1ccn(C2CO[C@H](CO)O2)c(=O)n1 (stereo not given in full)	-12.3% (inactive)	–	–
COc1cccc2c1C(=O)c1c(O)c3c(c(O)c1C2=O)C[C@@](O)(C(=O)CO)C[C@H]3O[C@H]1C[C@H](N)[C@H](O)[C@H](C)O1	–	59 nM (active)	–
CCS(=O)(=O)Nc1ccc2[nH]c(O)c(C(=Nc3ccc(CN4CCCCC4)cc3)c3ccccc3)c2c1	–	743 nM (active)	–
Cc1ccc(O)c(C(CCN(C(C)C)C(C)C)c2ccccc2)c1 (stereo not given)	-19.9% (inactive)	–	–
N#CC(=Cc1ccc(O)c(O)c1)C(=O)NCc1ccccc1	-6.05% (inactive)	–	–
NC(=NCCCCCCN=C(N)N=C(N)Nc1ccc(Cl)cc1)N=C(N)Nc1ccc(Cl)cc1	–	13200 nM (active)	–
CON=C(C(=O)N[C@@H]1C(=O)N2C(C(=O)O)=C(CSC(=O)c3ccco3)CS[C@H]12)c1csc(N)n1	–	–	inactive
Oc1cc(-c2nc(-c3ccccc3)[nH]c2-c2ccncc2)ccc1Cl	–	23500 nM (active)	–
CC(Oc1ccc(O)cc1)(P(=O)(O)O)P(=O)(O)O	–	–	inactive
C[C@]12CC[C@@H]3c4ccc(O)cc4CC[C@H]3[C@H]1CC[C@H]2O	–	20900 nM (active)	–
CC(=O)OCC(=O)[C@@]12N=C(C)O[C@H]1C[C@H]1[C@@H]3CCC4=CC(=O)C=C[C@]4(C)[C@@H]3[C@@H](O)C[C@@]12C	-6.3% (inactive)	–	–
COc1ccc(C[C@@H](C)[C@@H](C)Cc2ccc(OC)c(OC)c2)cc1OC	–	2640 nM (active)	–
COC(=O)[C@H](CCCN=C(N)N)NS(=O)(=O)c1ccc(C)cc1	–	–	inactive
C[C@H]1O[C@H](O[C@H]2[C@H](O)[C@@H](O)[C@@H](O[C@H]3[C@H](O)[C@@H](O)C(O)O[C@H]3CO)O[C@H]2CO)[C@H](O)[C@@H](O)[C@H]1N[C@H]1C=C(CO)[C@@H](O)[C@H](O)[C@@H]1O (stereo not given in full)	–	9350 nM (active)	–
CC[C@]12C=CCN3CC[C@@]4(c5cc([C@@]6(C(=O)OC)C[C@H]7C[C@@H](C(C)(F)F)CN(Cc8c6[nH]c6ccccc86)C7)c(OC)cc5N(C)[C@H]4[C@@](O)(C(=O)OC)[C@H]1OC(C)=O)[C@@H]32	–	8.3 nM (active)	–
CCOc1cc2ncc(C#N)c(Nc3ccc(OCc4ccccn4)c(Cl)c3)c2cc1NC(=O)C=CCN(C)C	–	3320 nM (active)	–
CC[C@H]1OC(=O)[C@H](C)[C@@H](O[C@H]2C[C@@](C)(OC)[C@@H](O)[C@H](C)O2)[C@H](C)[C@@H](O[C@@H]2O[C@H](C)C[C@H](N(C)C)[C@@H]2O)[C@](C)(OC)C[C@@H](C)C(=O)[C@H](C)[C@@H](O)[C@]1(C)O	-15.9% (inactive)	–	–
COc1ccc(C=Cc2cc(OC)c(OC)c(OC)c2)cc1NC(=O)[C@H](N)CO	–	3.7 nM (active)	–
O=c1ccn([C@@H]2O[C@H](CO)[C@H](O)[C@@H]2F)c(=O)[nH]1	-5.58% (inactive)	–	–
Cn1cnc2c(F)c(Nc3ccc(Br)cc3F)c(C(=O)NOCCO)cc21	-7.34% (inactive)	–	–

SMILES	max response	Potency	outcome
C=C(C)[C@@H]1CC[C@]2(C)CC[C@]3(C)[C@H](CC[C@@H]4[C@@]5(C)CC[C@H](O)C(C)(C)[C@H]5CC[C@]43C)[C@@H]12	–	–	inactive
CN(N=O)C(=O)N[C@H]1C(O)OC(CO)[C@@H](O)[C@H]1O (stereo not given in full)	-7.38% (inactive)	–	–
O=C(Nc1ccc(Oc2ccnc3[nH]ccc23)c(F)c1)c1cccn(-c2ccc(F)cc2)c1=O	2.79% (inactive)	–	–
Cc1cn([C@@H]2O[C@H](CO)[C@@H](O)[C@H]2F)c(=O)[nH]c1=O	-1.3% (inactive)	–	–
CN[C@H](CC(C)C)C(=O)N[C@H]1C(=O)N[C@@H](CC(N)=O)C(=O)N[C@@H]2C(=O)N[C@H]3C(=O)N[C@H](C(=O)N[C@H](C(=O)O)c4cc(O)cc(O)c4-c4cc3ccc4O)[C@H](O)c3ccc(c(Cl)c3)Oc3cc2cc(c3O[C@@H]2O[C@H](CO)[C@@H](O)[C@H](O)[C@@H]2O[C@H]2C[C@](C)(N)[C@H](O)[C@H](C)O2)Oc2ccc(cc2Cl)[C@H]1O	-10.3% (inactive)	–	–
COc1cc(OC)c(NC(=O)Nc2cc(C)on2)cc1Cl	-18.7% (inactive)	–	–
CO[C@@H]1[C@@H](O)[C@H](O)[C@@H](n2c3c(Cl)cccc3c3c4c(c5c6cccc(Cl)c6[nH]c5c32)C(=O)NC4=O)O[C@@H]1CO	–	662 nM (active)	–
CC(C=CC=C(C)C=CC1=C(C)CCCC1(C)C)=CC=CC=C(C)C=CC=C(C)C=CC1=C(C)CCCC1(C)C	-0.757% (inactive)	–	–
COc1cc(CCc2cc(NC(=O)c3ccc(N4C[C@@H](C)N[C@@H](C)C4)cc3)n[nH]2)cc(OC)c1	–	2960 nM (active)	–
O=C1NC(O)CCN1[C@@H]1O[C@H](CO)[C@H](O)[C@H]1O (stereo not given in full)	-3.17% (inactive)	–	–
CCN(CC)Cc1ccc2cc(COC(=O)Nc3ccc(C(=O)NO)cc3)ccc2c1	–	418 nM (active)	–
CCc1cnn2c(NCc3ccc[n+]([O-])c3)cc(N3CCCC[C@@H]3CCO)nc12	–	33.2 nM (active)	–
COc1ccc(S(=O)(=O)Nc2cccnc2Nc2ccc(O)cc2)cc1	–	935 nM (active)	–
Cc1cc(Nc2ncc3c(n2)N(C)C(=O)N(c2cc(NC(=O)c4cccc(C(F)(F)F)c4)ccc2C)C3)n(C)n1	–	418 nM (active)	–
CC1(C)O[C@@H]2C[C@H]3[C@@H]4CCC5=CC(=O)C=C[C@]5(C)[C@@H]4[C@@H](O)C[C@]3(C)[C@]2(C(=O)CO)O1	–	–	inactive
Cc1cncc2cccc(S(=O)(=O)N3CCCN(C(=O)CN)C[C@@H]3C)c12	–	–	inactive
CCN(CC)CCNC(=O)c1c(C)[nH]c(C=C2C(=O)Nc3ccc(F)cc32)c1C	–	270 nM (active)	–
C=C1CCC2[C@](C)(CO)C(O)CC[C@]2(C)C1CC=C1C(=O)OCC1O (stereo not given in full)	-3.28% (inactive)	–	–
CC(C)Oc1ccc(C(=O)N[C@H](CNC(=O)CN(C)C)Cc2ccc(-c3cn4cccc([C@H](C)O)c4n3)cc2)cc1Cl	–	372 nM (active)	–
Cn1cc(C=CC(=O)c2cccc(F)c2)cc1C=CC(=O)NO	–	–	inactive
